From PubChem BioAssay
NPR2 activator: human GC-B receptor activators, primary screen, HEK293 GC-B cells, cGMP TR-FRET, EC30 CNP; Atrial natriuretic peptide receptor 2 (Homo sapiens), P20594; 0% at EC30 CNP, 100% saturating CNP; activation, % at 10 µM; 0.11% of 370,000 active;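 active = activation at 10 µM reaching about 35% in either raw or pattern-adjusted values, limit read from the data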
FAS TE block: FAS thioesterase domain inhibitors, primary screen, biochemical, fluorescence intensity, uHTS; Fatty acid synthase (Homo sapiens), P49327; recombinant FAS-TE, OMFH fluorogenic substrate, fluorescence endpoint; inhibition, % at 15 µM; 0.67% of 360,000 active;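 active = compounds whose normalised, plate-corrected inhibition of enzyme fluorescence in the single-dose primary screen is 50% or more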
aDG glyco up: activators of alpha-DG glycosylation, primary screen, uHTS, Pro5-aDG cells, AlphaScreen | alpha-DG glycosylation AlphaScreen (IIH6); 0% Pro5, 100% B10-LARGE cell signal | activation, % at 10 µM | 0.22% of 360,000 active | AID 624168, 2012;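 active = activation of at least 8% versus controls, or a plate z-score of at least 8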;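 note: Pro5 are CHO cells carrying HIG-tagged alpha-DG that lacks glycosylation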
NPR1 activator: GC-A stimulated cGMP production enhancers – HEK293 GC-A cells, cGMP TR-FRET, EC30 ANP, primary screen; 0% at EC30 ANP, 100% saturating ANP; activation, % at 10 µM; 0.14% of 370,000 active; AID 1671463, 2021; in the data active = activation above about 40%
Large screens that a line does not name were inactive. A selection: hits, their analogues and other compounds. The true share with any hit is near 1.1%.

O=C(CSc1nnc(-c2ccccc2F)o1)OCc1ccccc1	NPR1 activator 60.6
CNC(=S)N(Cc1cccs1)Cc1cc2cc(OC)c(OC)cc2[nH]c1=O	none
O=C(c1cnn2c(C(F)(F)F)cc(-c3cccs3)nc12)N1CCN(Cc2ccccc2)CC1	NPR2 activator 45.7, NPR1 activator 51.0
CC(=O)c1c(N)nc2n(c1=O)CCCCC2	NPR2 activator 112.3
COC(=O)c1nn(-c2ccccc2)c(Sc2ccc(C)cc2)c1/C=N/O	NPR1 activator 56.3
CCNc1nc2c(c(=O)n(Cc3ccccc3)c(=O)n2C)n1Cc1ccccc1	NPR2 activator 40.2
CCOC(=O)N1CCN(c2ncnc3c2[nH]c2ccc(OC)cc23)CC1	none
O=S(=O)(O)c1cccc2c(N=Nc3ccc(O)c4ncccc34)cccc12	FAS TE block 75 (no result: NPR2 activator, NPR1 activator)
CCOC(=O)c1cc(-c2cc(OC)c(OC)c(OC)c2)nc2c1c(=O)[nH]c(=O)n2Cc1ccccc1	none
CC(C)=CCSc1nnc([C@@H](NC(=O)OC(C)(C)C)C(C)C)o1	none
CN(C)c1ccc(-c2nc3cnccn3c2Nc2ccc3c(c2)OCCO3)cc1	none
COc1ccc(C2Nc3ccccc3C(=O)N2Cc2ccccc2)cc1COc1ccc(NC(C)=O)cc1 (stereo not drawn)	none (no result: FAS TE block, aDG glyco up)
CC1=C(C(=O)N2CCOCC2)C(c2ccc(-c3ccccc3)cc2)NC(=S)N1 (stereo not drawn)	NPR2 activator 69.7, NPR1 activator 79.5
COc1ccc(S[C@]2(C(=O)N(C)C)CC(=O)N(C(=O)CCc3ccccc3)[C@@H]2c2ccc(OC)cc2)cc1	none (no result: FAS TE block, aDG glyco up)
O=C(c1cnn2c(C(F)(F)F)cc(-c3ccc4c(c3)OCO4)nc12)N1CCCCC1	NPR2 activator 48.6, NPR1 activator 44.0
CCC(=O)Nc1cccc2c1C(=O)N(C)C2=O	none
O=C(O)c1ccccc1C(=O)c1cccc2c(Br)cccc12	NPR1 activator 57.6
CN(Cc1ccccc1)S(=O)(=O)c1ccc2[nH]cc(C(=O)NCC3CCCO3)c(=O)c2c1 (stereo not drawn)	none
CCC1(O)C(=O)OCc2c1cc1n(c2=O)Cc2cc3cc(O)ccc3nc2-1 (stereo not drawn)	NPR1 activator 56.5
CCOC(=O)N1CCN(c2ncnc3c2[nH]c2ccc(F)cc23)CC1	aDG glyco up 5.9
CC1(C)Cc2c(C#N)c(SCc3ccccc3)nc(N3CCOCC3)c2CO1	NPR2 activator 51.7
CCCNc1nc2c(c(=O)n(C)c(=O)n2C)n1Cc1ccc(F)cc1	NPR2 activator 40.6
CC1(C)Cc2c(c(N3CCOCC3)nc3sc4c(NCc5ccco5)nnnc4c23)CS1	NPR2 activator 48.0, NPR1 activator 54.5
Cc1oc(C(C)(C)C)cc1-c1cc(NC(=O)c2ccc([N+](=O)[O-])cc2)n[nH]1	NPR2 activator 56.6, NPR1 activator 43.5
O=C(Nc1ccc(Oc2cccnc2)cc1)c1cccc([N+](=O)[O-])c1	FAS TE block 57.4 (no result: NPR2 activator, NPR1 activator)
CC(C)CNc1nnnc2c1sc1nc(N3CCOCC3)c3c(c12)CC(C)(C)SC3	NPR2 activator 40.0, NPR1 activator 51.8
COc1ccc2c(c1)[C@H]1[C@H](CO2)[C@H](c2ccccc2)[C@]2(C)C(=O)Nc3cc(C)ccc3C(=O)N12	none
COC(=O)C1=C(C)NC(=S)NC1c1cccc(OC)c1 (stereo not drawn)	none (no result: FAS TE block, aDG glyco up)
CCOC(=O)[C@@H]1[C@H]2COc3ccc(Br)cc3[C@@H]2N2C(=O)N(c3ccc(Br)cc3)C(=O)[C@]12C	FAS TE block 72
Cc1nn(C)cc1C(C(=O)NC1CCCCC1)N(C(=O)Cc1cccs1)c1ccc(F)cc1 (stereo not drawn)	none
CCOC(=O)c1cc(-c2ccc(F)cc2)nc2c1c(=O)[nH]c(=O)n2Cc1ccccc1	NPR2 activator 43.1
COc1ccc(-c2nn(-c3ccccc3)cc2/C=N/NC(=O)c2ccc(Br)o2)cc1	none
CCCCOc1ncnc2c1[nH]c1ccc(F)cc12	aDG glyco up 6.5
Cc1ccc(S(=O)(=O)N2CC(CBr)=CCC2c2ccccc2)cc1 (stereo not drawn)	none (no result: FAS TE block, aDG glyco up)
COCCCn1cc(CN2CC=CS2(=O)=O)nn1	none (no result: FAS TE block, aDG glyco up)
O=C1OCCC1Sc1nnnn1-c1ccc(Cl)cc1 (stereo not drawn)	NPR1 activator 65
Cc1ccc(-c2nc3cnccn3c2Nc2ccc3c(c2)OCO3)cc1	NPR2 activator 50, NPR1 activator 51
O=C(Cn1cnc2ccccc2c1=O)N1CCN(C(=O)C2CCCO2)CC1 (stereo not drawn)	none (no result: FAS TE block, aDG glyco up)
COc1ccc(S(=O)(=O)N2CCCCCC2)cc1NC(=O)CN(C)Cc1ccc2c(c1)OCO2	NPR2 activator 61.0, NPR1 activator 41.2
S=C(Nc1cccc(Br)c1)OC1CCC12CCC(c1ccccc1)CC2 (stereo not drawn)	none (no result: FAS TE block, aDG glyco up)
COc1ccc(Nc2c(-c3ccc(C)cc3)nc3cnccn23)cc1	NPR2 activator 48, NPR1 activator 46
CN(C)CCNc1ncnc2c1sc1nc(N3CCCC3)c3c(c12)CC(C)(C)OC3	none
COc1ccc(-c2nc3cnccn3c2Nc2ccc3c(c2)OCO3)cc1	NPR2 activator 47, NPR1 activator 52
CCCCOc1ncnc2c1[nH]c1ccc(OCC)cc12	none
Cc1cccc(Nc2nc3c(c(=O)n(C)c(=O)n3C)n2Cc2ccccc2)c1	NPR2 activator 47.2, NPR1 activator 53.4
Cn1c(NCC2CCCO2)nc2c1c(=O)n(Cc1ccccc1)c(=O)n2C (stereo not drawn)	none
CCOC(=O)N[C@H](C(=O)N1CCC[C@H]1C(=O)NCc1ccccc1)C(C)C	none (no result: FAS TE block, aDG glyco up)
O=C(Nc1ccc(C(=O)O)cc1)/C(=C\C=C\c1ccccc1)NC(=O)c1ccc(Br)cc1	none
Cc1cc(-c2nc3ccccc3c(=O)o2)ccc1[N+](=O)[O-]	none
Cc1ccc(-n2cc(CNCCc3ncc(C)[nH]3)c(-c3ccc(F)cc3)n2)cc1	aDG glyco up 11
O=C(CN1CCN(Cc2ccccc2)CC1)N/N=C\c1c2ccccc2cc2ccccc12	none (no result: FAS TE block, aDG glyco up)
Cc1c(N=C2N=C(NC(=O)Nc3ccc(Cl)cc3)c3ccccc32)c(=O)n(-c2ccccc2)n1C	NPR1 activator 76
CCOc1cc(/C=C(\C#N)C(=O)Nc2cccc(C(=O)O)c2)cc(Br)c1OC(=O)c1ccc(OC)cc1	FAS TE block 84
Cc1ccc(Nc2c(-c3ccc(N4CCOCC4)cc3)nc3cnccn23)cc1	none
CCCCCSc1nc(N2CCOCC2)c2c(c1C#N)CC(C)(C)OC2	NPR2 activator 47.4, NPR1 activator 43.7
O=C(CCn1nnc2ccccc21)N1CCN(c2ccccc2F)CC1	none (no result: FAS TE block, aDG glyco up)
COC(=O)C(C(=O)OC)[C@H]1C=C[C@@H](C(=O)NS(=O)(=O)c2ccc(C)cc2)N(C(C)=O)C1	none (no result: FAS TE block, aDG glyco up)
C=CCNC(=O)NCC1CCN(Cc2ccc(OC)cc2)CC1	none (no result: FAS TE block, aDG glyco up)
